In PubChem BioAssay AID1347056 (Sanford-Burnham Center for Chemical Genomics, 2019):
Where “and” joins values, the source holds several entries; their conditions need not be identical. Equal values may be shown once. About 3,600 (1%) of roughly 360,000 compounds were called active.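 How the source made its calls: active means compounds whose plate-normalised and pattern-corrected inhibition of the luciferase reporter signal at the single screening dose is 50% or more; inactive means the rest.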 Shown is part of a subset that was picked to be rich in actives.

assay: TROY pathway blockers in reporter cells – Q293 LMP1-TROYcd cells, NF-kB luciferase, uHTS, primary screen (AID 1347056); settings: 4 h, at 10 µM, active compounds read high

SMILES	inhibition
O=C(NCC(=O)N1CCN(c2ccccc2F)CC1)c1cccs1	-32.6% (inactive)
O=C(COc1ccc2c3c(c(=O)oc2c1)CCC3)NC1CCCCC1	-1.91% (inactive)
OC[C@@H]1CN(Cc2cccs2)C[C@H](n2cnc3c(NC4CCCC4)ncnc32)O1	-12% (inactive)
O=C(c1ccc2c(c1)C(=O)N(Cc1ccncc1)C2=O)N1CCN(S(=O)(=O)c2ccc(OC(F)(F)F)cc2)CC1	0.85% (inactive)
O=c1c2c(nc3cc(-c4cccc(Cl)c4)[nH]n13)CCCC2	59.5% (active)
CCOC(=O)C(=Cc1ccccc1OC)C(=O)OCC	36.4% (inactive)
CCCN(CCC)S(=O)(=O)c1cc2c(cc1Br)CCN2C(=O)CC	22.4% (inactive)
CCOC(=O)CCC(NC(=O)c1ccc(CNc2nc3cc(C(F)(F)F)ccc3nc2C(=O)OCC)cc1)C(=O)OCC (configuration not stated)	-25.2% (inactive)
Cc1ccc(-c2nc3ccc(Cl)cn3c2Cc2ccccc2)cc1	-69.6% (inactive)
Cc1ccc(-c2cn3cc(C)ccc3n2)cc1	86.4% (active)
Cc1c(C)n(Cc2ccc(Cl)cc2)c2ccc(C(=O)NCCCN3CCOCC3)cc12	-9.92% (inactive)
COc1ccc(CNC(=O)CN(Cc2ccc(Cl)cc2)S(C)(=O)=O)cc1	6.51% (inactive)
Cc1[nH]c(=O)c(C(=O)/C=C/c2ccccc2)c2c1CCCC2	52% (active)
O=c1oc2ccccc2c(=O)c2ccccc12	4.31% (inactive)
COc1ccc(CNC(=O)C2CCN(S(=O)(=O)N3CCOCC3)CC2)cc1	7% (inactive)
CCC1=[N+]([O-])C(C)(/C(C)=N\O)N(O)C1(C)C (configuration not stated)	-4.1% (inactive)
Cc1ccc(Cc2c(-c3ccc(C)cc3)nc3c4ccccc4ccn23)cc1	54.4% (active)
COc1cc([C@H](Cc2ccccc2)NC(C)=O)oc(=O)c1	-27% (inactive)
CCOC(=O)[C@]12CCC=C1N(CCC1=CCCCC1)C(=O)[C@H](CC(=O)NCc1ccc(C)o1)C2	-3.05% (inactive)

SMILES	inhibition
C=CCC1(CC=C)CCCN1C(=O)CC1C(=O)NCCN1Cc1ccccc1OC (configuration not stated)	-17.8% (inactive)
COc1cccc(N=c2oc3c(C)ncc(CO)c3cc2C(N)=O)c1	-39.2% (inactive)
CCCC(C(=O)NC1CCCC1)N(C(=O)Cn1nnc(-c2ccc(C)o2)n1)c1cccc(O)c1 (configuration not stated)	-5.35% (inactive)
CC1CCc2c(sc(NC(=O)c3ccc(Cn4cc(Br)cn4)o3)c2C(N)=O)C1 (configuration not stated)	-4.02% (inactive)
CCC(=O)Nc1ccccc1C(=O)N1CCN(Cc2ccccc2)CC1	12.5% (inactive)
COCCn1c(C)cc(C2=NNC(=Nc3ccc(F)cc3)SC2)c1C	56.7% (active)
COc1cccc(N2C(=O)CC(N3CCc4ccccc4C3)C2=O)c1 (configuration not stated)	2.65% (inactive)
C/C(CC(=O)NC(C)(C)C)=N\NC(=O)c1ccco1	-29.8% (inactive)
C/C(=N\NC(=O)c1ccc(NS(=O)(=O)c2cccs2)cc1)c1ccc2ccccc2c1	-29.3% (inactive)
CCCCC(=O)Nc1c2c(nn1-c1ccc([N+](=O)[O-])cc1)CS(=O)(=O)C2	-5.93% (inactive)
CC1CCCN(C(=O)CN2C(=O)c3ccccc3S2(=O)=O)C1 (configuration not stated)	58.2% (active)
O=[N+]([O-])c1cc(S(=O)(=O)NCCc2ccccn2)ccc1Cl	-5.27% (inactive)
Cc1cccc(C(=O)Nc2ccc3c(c2)C(=O)N(CC(C)C)C3=O)c1	-12.3% (inactive)
Cc1ccc(NC(=O)Cc2nnc(SCC(=O)Nc3nncs3)n2C)cc1	-1.88% (inactive)
O=C(Nc1ncccc1O)c1ccc(S(=O)(=O)N2CCCCCC2)cc1	-10.3% (inactive)
Cc1cc(NS(=O)(=O)c2ccc(NC(=O)c3cccnc3)cc2)nc(C)n1	9.3% (inactive)
CC(C)(C)C(=O)Nc1ccc(C(=O)N/N=C/c2ccccc2OC(=O)c2ccc(Cl)cc2Cl)cc1	-17% (inactive)
Cc1ccc2oc(=O)c3cnn(CC(=O)N4CCCCCC4)c3c2c1	6.16% (inactive)
CC(=O)Nc1cncc(-c2ccccc2CO)n1	-15.3% (inactive)

SMILES	inhibition
Cc1csc(NC(=O)CSc2nc(=O)cc(N)n2-c2ccc(F)cc2)n1	-68.1% (inactive)
CC(=O)C1=C(O)C(=O)N(c2ccc(Br)cc2)C1c1ccc([N+](=O)[O-])cc1 (configuration not stated)	-18.5% (inactive)
COc1c(C)cc(C(=O)C2CCCN(S(=O)(=O)c3c(C)noc3C)C2)cc1C (configuration not stated)	50.3% (active)
O=C(Nc1ccccc1Cl)/C(Cl)=C(\Cl)S(=O)c1ccccc1 (configuration not stated)	86.9% (active)
CC1COc2ccccc2N1C(=O)c1cccnc1Cl (configuration not stated)	8% (inactive)
OCCCNc1nccc(-c2cc(Nc3cccc(Cl)c3)ncn2)n1	54.1% (active)
O=C(Cn1[nH]c(=O)c2ccccc2c1=O)Nc1cccc(-c2nnc3n2CCCCC3)c1	18.8% (inactive)
C/C(=N\Nc1nc(Nc2ccccc2)nc(N2CCOCC2)n1)c1cccs1	-8.45% (inactive)
COc1ccc(Br)cc1CN1CCN(C(=O)c2cccc(OC)c2OC)CC1	-1.16% (inactive)
CC1(C)SC2C(NC(=O)COc3ccccc3)C(=O)N2C1C(=O)O (configuration not stated)	-1.14% (inactive) and 4.62% (inactive)
COc1ccc(NC(=O)CCCN2C(=O)C(c3ccccc3)Oc3cccnc32)cc1 (configuration not stated)	-2.33% (inactive)
Cc1ccc(OCCCC(=O)Nc2ccc3c(c2)OCCO3)cc1	17.8% (inactive)
Cc1cccc(OC(C)C(=O)N2CCc3ccccc3C2)c1 (configuration not stated)	-6.07% (inactive)
O=C(Nc1ccc2c(c1)OCCO2)C1CCCC1	81.7% (active)
O=C(COC(=O)c1ccc(Cl)nc1)NCc1ccc2c(c1)OCO2	-7.63% (inactive)
CN1CCN(S(=O)(=O)c2cccc(C(=O)Nc3cccc(S(N)(=O)=O)c3)c2)CC1	14.3% (inactive)
COc1ccc(N2CC(C)Cn3c2nc2c3c(=O)n(Cc3ccccc3F)c(=O)n2C)c(OC)c1 (configuration not stated)	24.4% (inactive)
COc1ccc(/C(O)=C2/C(=O)C(=O)N(c3nc(C)c(C)s3)C2c2ccco2)cc1 (configuration not stated)	-21.4% (inactive)
O=C(C1CCC(=O)N(C2CC2)C1)N1CCN(c2ccc(Cl)cc2)CC1 (configuration not stated)	-7.66% (inactive)
